Results as given in PubChem BioAssay (EPA / NIEHS).
Activity calls are given as the source filed them. Rule for the calls: active = hit-call score of the fitted dose curve at least 0.9, where 1 is the maximum; inactive = score below 0.9.

What was measured:
[1] = ATG_GRE_CIS: Attagene CIS-FACTORIAL HepG2 Assay for human Glucocorticoid Response Elements (GRE) (AID 2282947); details: HepG2 GRE cis-reporter, Attagene multiplex mRNA; actives raise or lower the signal
How it was run: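 Fluorescence intensity of reporter-specific cDNA fragments, separated by capillary electrophoresis, provides the signal. Constructs carry cis-regulating promoters in transiently transfected HepG2 liver cells; 24 h incubation; fitting is bidirectional against DMSO.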

[2] = ATG_ISRE_CIS: Attagene CIS-FACTORIAL HepG2 Assay for human Interferon Regulatory Factor 1 (IRF1) binding to an Interferon-Stimulated Response Element (ISRE) (AID 2282948); details: HepG2 ISRE cis-reporter (Attagene), mRNA transcription readout; actives raise or lower the signal
How it was run: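 Signal reflects induction or loss of ISRE-linked reporter mRNA in transiently transfected HepG2 cells after a 24 h treatment, detected by fluorescent RT-PCR fragments on capillary electrophoresis and normalised to DMSO.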

[3] = ATG_M_32_CIS: Attagene CIS-FACTORIAL HepG2 Assay for M32 Transcription Factor (Internal Marker) (AID 2282949); details: HepG2 Attagene cis-factorial M32 reporter, mRNA; actives raise or lower the signal;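 note: background control marker of the multiplexed CIS panel rather than a real target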
How it was run: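 HepG2 transfectants (cis-regulated reporter transcription units) dosed 24 h. Reporter mRNA by RT-PCR plus CE, analysed as gain or loss relative to DMSO.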

[4] = ATG_M_06_CIS: Attagene CIS-FACTORIAL HepG2 Assay for M06 Transcription Factor (Internal Marker) (AID 2282950); details: HepG2 Attagene CIS-FACTORIAL M06 internal marker reporter; actives raise or lower the signal
How it was run: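 HepG2 cells transiently transfected with cis-regulated multiple reporter transcription units were exposed to chemical for 24 h; reporter mRNA was quantified by RT-PCR, 6-FAM primer labelling, HpaI digestion and capillary electrophoresis, fitted bidirectionally against DMSO.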

[5] = target: Hypoxia-inducible factor 1-alpha (Homo sapiens) (UniProt Q16665); experiment: ATG_HIF1a_CIS: Attagene CIS-FACTORIAL HepG2 Assay for human Hypoxia Inducible Factor 1 (HIF1A) (AID 2282951); details: HepG2 Attagene cis-factorial HIF1a reporter transcription; actives raise or lower the signal
How it was run: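 In this multiplexed cell assay, HepG2 cells bearing transfected cis reporters are dosed for 24 h and reporter mRNA is read by RT-PCR plus capillary electrophoresis; signal increases and decreases are both scored against DMSO.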

[6] = target: Hepatocyte nuclear factor 6 (Homo sapiens) (UniProt Q9UBC0); experiment: ATG_HNF6_CIS: Attagene CIS-FACTORIAL HepG2 Assay for human Hepatocyte Nuclear Factor 6 (HNF6) (AID 2282952); details: HepG2 Attagene cis-factorial HNF6 reporter transcription; actives raise or lower the signal
How it was run: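 First, HepG2 cells were transfected with the multiplexed cis reporter library and dosed with chemical for 24 h. Next, RNA was reverse-transcribed, PCR-amplified and fluorescently labelled. Finally, HpaI-digested fragments were read by capillary electrophoresis.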

[7] = target: Heat shock factor protein 1 (Homo sapiens) (UniProt Q00613); experiment: ATG_HSE_CIS: Attagene CIS-FACTORIAL HepG2 Assay for human Heat Shock Transcription Factor 1 (HSE) (AID 2282953); details: HepG2 HSE cis-reporter, Attagene RNA transcription; actives raise or lower the signal
How it was run: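 HepG2 cells transiently transfected with multiple reporter transcription units under cis-regulatory promoter control, measuring endogenous transcription factor activity. After 24 h chemical exposure, reporter mRNA quantified by RT-PCR, fluorescent labelling, HpaI digestion and capillary electrophoresis; bidirectional fit versus DMSO.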

[8] = ATG_MRE_CIS: Attagene CIS-FACTORIAL HepG2 Assay for human Metal Responsive Element (MRE) (AID 2282954); details: HepG2 MRE cis-reporter transcription, Attagene multiplex; actives raise or lower the signal
How it was run: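 Measured here is mRNA induction from an MRE cis-element reporter in HepG2 after 24 h, quantified by fluorescence of labelled RT-PCR products on capillary electrophoresis; gain- and loss-of-signal fits use DMSO as baseline.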

[9] = target: Bile acid receptor (Homo sapiens) (UniProt Q96RI1); experiment: ATG_IR1_CIS: Attagene CIS-FACTORIAL HepG2 Assay for human Nuclear Receptor Subfamily 1 Group H Member 4 (NR1H4), IR1 submotif (AID 2282946); details: IR1 reporter transcription, actives raise or lower the signal
How it was run: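 Fluorescence of capillary-separated, HpaI-digested RT-PCR reporter products gave IR1-element mRNA induction in HepG2 cells 24 h after dosing. Endogenous transcription factors drove the cis-regulated reporters; activity was fitted bidirectionally against DMSO.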

[10] = ATG_PBREM_CIS: Attagene CIS-FACTORIAL HepG2 Assay for human Phenobarbital-responsive Enhancer Module (PBREM) (AID 2282955); details: HepG2 PBREM cis-reporter, Attagene multiplexed transcription; actives raise or lower the signal
How it was run: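 After a 24 h incubation with test chemical, transfected HepG2 cells yield total RNA; reporter-specific RT-PCR products are fluorescently labelled, HpaI-digested and resolved by capillary electrophoresis against ROX size standards.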

Measured: AC50

Chain of Hypoxia-inducible factor 1-alpha (Homo sapiens) (Q16665 whole entry, looked up): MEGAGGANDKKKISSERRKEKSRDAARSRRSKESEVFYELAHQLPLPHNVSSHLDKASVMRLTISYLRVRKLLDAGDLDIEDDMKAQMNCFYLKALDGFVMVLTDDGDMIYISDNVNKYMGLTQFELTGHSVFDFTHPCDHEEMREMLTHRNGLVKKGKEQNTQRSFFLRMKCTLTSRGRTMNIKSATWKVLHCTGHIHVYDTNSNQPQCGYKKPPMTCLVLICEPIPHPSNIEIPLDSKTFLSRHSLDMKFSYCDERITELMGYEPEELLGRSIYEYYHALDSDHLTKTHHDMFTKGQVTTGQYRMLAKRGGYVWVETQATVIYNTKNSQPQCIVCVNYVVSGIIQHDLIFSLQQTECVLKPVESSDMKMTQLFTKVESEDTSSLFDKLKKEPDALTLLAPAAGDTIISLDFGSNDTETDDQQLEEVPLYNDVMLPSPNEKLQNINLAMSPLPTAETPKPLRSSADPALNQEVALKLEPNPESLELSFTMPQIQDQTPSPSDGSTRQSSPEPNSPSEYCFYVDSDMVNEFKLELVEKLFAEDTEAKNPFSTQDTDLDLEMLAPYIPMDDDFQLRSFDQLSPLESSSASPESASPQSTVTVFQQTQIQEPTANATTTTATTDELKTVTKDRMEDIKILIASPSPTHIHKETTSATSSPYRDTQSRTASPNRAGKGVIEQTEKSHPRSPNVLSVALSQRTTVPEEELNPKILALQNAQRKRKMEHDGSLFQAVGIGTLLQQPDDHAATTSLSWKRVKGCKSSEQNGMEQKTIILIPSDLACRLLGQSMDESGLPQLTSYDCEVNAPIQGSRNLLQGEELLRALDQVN
Chain of Heat shock factor protein 1 (Homo sapiens) (Q00613 whole entry, looked up): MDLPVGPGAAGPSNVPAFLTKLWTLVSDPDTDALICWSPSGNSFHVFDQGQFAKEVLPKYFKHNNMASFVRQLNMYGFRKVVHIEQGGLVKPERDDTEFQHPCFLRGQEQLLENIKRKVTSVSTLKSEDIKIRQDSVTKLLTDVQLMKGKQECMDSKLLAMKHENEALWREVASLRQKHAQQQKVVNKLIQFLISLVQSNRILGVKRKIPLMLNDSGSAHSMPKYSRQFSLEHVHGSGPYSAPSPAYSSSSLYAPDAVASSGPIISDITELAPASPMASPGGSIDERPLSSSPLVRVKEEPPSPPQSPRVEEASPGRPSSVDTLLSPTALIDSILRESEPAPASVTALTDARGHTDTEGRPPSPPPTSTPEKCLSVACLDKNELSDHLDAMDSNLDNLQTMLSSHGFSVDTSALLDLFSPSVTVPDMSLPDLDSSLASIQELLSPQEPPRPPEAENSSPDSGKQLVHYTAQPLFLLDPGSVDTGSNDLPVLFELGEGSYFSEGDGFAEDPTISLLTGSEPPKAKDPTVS
Chain of Bile acid receptor (Homo sapiens) (Q96RI1 whole entry, looked up): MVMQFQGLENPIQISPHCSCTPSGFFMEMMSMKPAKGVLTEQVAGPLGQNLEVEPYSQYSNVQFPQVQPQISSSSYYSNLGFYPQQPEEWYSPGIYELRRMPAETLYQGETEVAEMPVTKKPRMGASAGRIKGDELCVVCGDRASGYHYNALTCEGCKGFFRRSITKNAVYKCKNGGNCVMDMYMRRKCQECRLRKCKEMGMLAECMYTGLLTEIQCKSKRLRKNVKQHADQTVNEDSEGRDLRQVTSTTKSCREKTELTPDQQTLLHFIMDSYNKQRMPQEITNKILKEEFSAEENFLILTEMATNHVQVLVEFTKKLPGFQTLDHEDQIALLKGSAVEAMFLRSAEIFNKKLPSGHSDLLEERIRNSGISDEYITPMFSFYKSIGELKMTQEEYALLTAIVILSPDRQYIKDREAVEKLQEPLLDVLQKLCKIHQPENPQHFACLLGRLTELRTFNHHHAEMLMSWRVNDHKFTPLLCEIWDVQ
Chain of Hepatocyte nuclear factor 6 (Homo sapiens) (Q9UBC0 whole entry, looked up, the tested form may be a part): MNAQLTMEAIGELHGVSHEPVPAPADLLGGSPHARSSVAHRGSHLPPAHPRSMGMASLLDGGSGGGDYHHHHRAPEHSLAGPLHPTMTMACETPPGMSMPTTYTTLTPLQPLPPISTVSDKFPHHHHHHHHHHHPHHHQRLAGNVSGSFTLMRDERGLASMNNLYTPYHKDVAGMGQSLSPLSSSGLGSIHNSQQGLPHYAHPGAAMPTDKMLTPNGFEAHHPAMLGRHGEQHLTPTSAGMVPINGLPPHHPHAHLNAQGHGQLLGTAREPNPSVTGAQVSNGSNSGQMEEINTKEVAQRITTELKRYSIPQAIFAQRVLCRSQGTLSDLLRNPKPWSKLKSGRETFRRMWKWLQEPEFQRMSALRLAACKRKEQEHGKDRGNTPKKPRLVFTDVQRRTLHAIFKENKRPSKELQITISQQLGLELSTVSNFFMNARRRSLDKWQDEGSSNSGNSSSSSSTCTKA

COC(=O)c1cc(Cl)ccc1[N+](=O)[O-]
not listed: [9] | [10]
inactive: all other assays above

Cc1ccc(N/N=c2\c(=O)cc/c(=N/Nc3ccc(S(=O)(=O)O)cc3)c2=O)c(C)c1
not listed: [1] | [6]
inactive: all other assays above

O=c1cc[nH]c(=S)[nH]1
not listed: [1] | [7]
inactive: all other assays above

Cc1cc(=O)n(-c2ccccc2)n1C
inactive: [9] | [2] | [3] | [4] | [6] | [8]

C=CCCCCCCCCC(=O)OCCCC
not listed: [1] | [7]
inactive: all other assays above

CCCCCCCCCCOS(=O)(=O)O
not listed: [1] | [4]
inactive: all other assays above

CC(C)(c1cc(Br)c(OCCO)c(Br)c1)c1cc(Br)c(OCCO)c(Br)c1
active: [9] 7.14 µM | [3] 22.9 µM | [5] 6.89 µM | [6] 42.2 µM | [7] 21.5 µM | [8] 18.4 µM
inactive: [10]

CCCCNc1ccc(NCCCC)c2c1C(=O)c1ccccc1C2=O
not listed: [1] | [7] | [10]
inactive: all other assays above

COC(=O)c1ccc2cc(C(=O)OC)ccc2c1
not listed: [9] | [10]
inactive: all other assays above

CCCCCCCCCCC=CC#N
not listed: [1] | [7]
inactive: all other assays above

C=CC(C)(CCC=C(C)C)OC(=O)C(C)C (centres undefined)
not listed: [9] | [10]
inactive: all other assays above

C/C=C\C/C=C/CCCCCCCCOC(C)=O
active: [9] 122 µM | [7] 156 µM | [8] 100 µM
inactive: [3] | [4] | [5] | [10]

O=C1OC(=O)c2cc(Oc3ccc4c(c3)C(=O)OC4=O)ccc21
not listed: [1] | [7] | [10]
inactive: all other assays above

CCCOC(=O)CCCCC(=O)OCCC
not listed: [9] | [10]
inactive: all other assays above

O=C(O)C(c1ccc(Cl)cc1)c1ccc(Cl)cc1
active: [5] 72.1 µM
not listed: [1] | [4]
inactive: all other assays above

CC1=Nc2ccc3ccccc3c2C1(C)C
inactive: [9] | [3] | [4] | [5]
active: [8] 100 µM
